# Results: the supplement of paper PMC4466140
# Assays:
# Experiment in all cases: SPOT peptide array binding signal intensity (averaged, normalized) (arbitrary units (background-subtracted, floor 0; scale differs between SH3 domains)); higher = stronger binding of the SH3 domain to the peptide
# CaNbp2 = molecular target: CaNbp2
# Method: (§1)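 GST-tagged SH3 domains from S. cerevisiae (Sc), A. gossypii (Ag), C. albicans (Ca) and S. pombe (Sp) were incubated at 10 ug/ml overnight at 4 C on cellulose SPOT membranes carrying 292 synthetic 15-mer peptides mined from the S. cerevisiae proteome (cysteines replaced by serines). Binding was detected with anti-GST antibody, HRP secondary and chemiluminescence, quantified with Genespotter, and reported as normalized spot intensities averaged over biological replicates.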
# CaRvs167 = molecular target: CaRvs167
# Method: as §1
# CaRvs167-3 = molecular target: CaRvs167-3
# Method: as §1
# CaSho1 = molecular target: CaSho1
# Method: as §1
# CaSla1-D1-D2 = molecular target: CaSla1-D1-D2
# Method: as §1
# CaSla1-D3 = molecular target: CaSla1-D3
# Method: as §1
# ScAbp1 = molecular target: ScAbp1
# Method: as §1
# ScBbc1 = molecular target: ScBbc1
# Method: as §1
# ScBem1-D1 = molecular target: ScBem1-D1
# Method: as §1
# ScBzz1-D1 = molecular target: ScBzz1-D1
# Method: as §1
# ScBzz1-D2 = molecular target: ScBzz1-D2
# Method: as §1
# ScCyk3 = molecular target: ScCyk3
# Method: as §1
# ScFus1 = molecular target: ScFus1
# Method: as §1
# ScHof1 = molecular target: ScHof1
# Method: as §1
# ScHse1 = molecular target: ScHse1
# Method: as §1
# ScLsb1 = molecular target: ScLsb1
# Method: as §1
# ScLsb2 = molecular target: ScLsb2
# Method: as §1
# ScLsb3 = molecular target: ScLsb3
# Method: as §1
# ScLsb4 = molecular target: ScLsb4
# Method: as §1
# ScMyo3 = molecular target: ScMyo3
# Method: as §1
# ScMyo5 = molecular target: ScMyo5
# Method: as §1
# ScNbp2 = molecular target: ScNbp2
# Method: as §1
# ScPex13 = molecular target: ScPex13
# Method: as §1
# ScRvs167 = molecular target: ScRvs167
# Method: as §1
# ScSho1 = molecular target: ScSho1
# Method: as §1
# ScSla1-D1-D2 = molecular target: ScSla1-D1-D2
# Method: as §1
# ScSla1-D3 = molecular target: ScSla1-D3
# Method: as §1
# SpAbp1-D1 = molecular target: SpAbp1-D1
# Method: as §1
# SpBbc1 = molecular target: SpBbc1
# Method: as §1
# SpBzz1-D1 = molecular target: SpBzz1-D1
# Method: as §1
# SpBzz1-D2 = molecular target: SpBzz1-D2
# Method: as §1
# SpCyk3 = molecular target: SpCyk3
# Method: as §1
# SpHof1 = molecular target: SpHof1
# Method: as §1
# SpHof1-2 = molecular target: SpHof1-2
# Method: as §1
# SpHof1-3 = molecular target: SpHof1-3
# Method: as §1
# SpHse1 = molecular target: SpHse1
# Method: as §1
# SpLsb1 = molecular target: SpLsb1
# Method: as §1
# SpLsb4 = molecular target: SpLsb4
# Method: as §1
# SpMyo1 = molecular target: SpMyo1
# Method: as §1
# SpNbp2 = molecular target: SpNbp2
# Method: as §1
# SpPex13 = molecular target: SpPex13
# Method: as §1
# SpRvs167 = molecular target: SpRvs167
# Method: as §1
# SpSla1-D1-D2 = molecular target: SpSla1-D1-D2
# Method: as §1
# SpSla1-D3 = molecular target: SpSla1-D3
# Method: as §1
# AgAbp1 = molecular target: AgAbp1
# Method: as §1
# AgBbc1 = molecular target: AgBbc1
# Method: as §1
# AgBem1-D1 = molecular target: AgBem1-D1
# Method: as §1
# AgBzz1-D1 = molecular target: AgBzz1-D1
# Method: as §1
# AgBzz1-D2 = molecular target: AgBzz1-D2
# Method: as §1
# AgCyk3 = molecular target: AgCyk3
# Method: as §1
# AgFus1 = molecular target: AgFus1
# Method: as §1
# AgHof1 = molecular target: AgHof1
# Method: as §1
# AgHse1 = molecular target: AgHse1
# Method: as §1
# AgLsb1 = molecular target: AgLsb1
# Method: as §1
# AgLsb4 = molecular target: AgLsb4
# Method: as §1
# AgMyo5 = molecular target: AgMyo5
# Method: as §1
# AgNbp2 = molecular target: AgNbp2
# Method: as §1
# AgRvs167 = molecular target: AgRvs167
# Method: as §1
# AgSho1 = molecular target: AgSho1
# Method: as §1
# AgSla1-D1-D2 = molecular target: AgSla1-D1-D2
# Method: as §1
# AgSla1-D3 = molecular target: AgSla1-D3
# Method: as §1
# CaAbp1-D1 = molecular target: CaAbp1-D1
# Method: as §1
# CaAbp1-D2 = molecular target: CaAbp1-D2
# Method: as §1
# CaBbc1 = molecular target: CaBbc1
# Method: as §1
# CaBem1-D1 = molecular target: CaBem1-D1
# Method: as §1
# CaBzz1-D1 = molecular target: CaBzz1-D1
# Method: as §1
# CaBzz1-D2 = molecular target: CaBzz1-D2
# Method: as §1
# CaCyk3 = molecular target: CaCyk3
# Method: as §1
# CaFus1 = molecular target: CaFus1
# Method: as §1
# CaHof1 = molecular target: CaHof1
# Method: as §1
# CaHse1 = molecular target: CaHse1
# Method: as §1
# CaLsb1 = molecular target: CaLsb1
# Method: as §1
# CaLsb4 = molecular target: CaLsb4
# Method: as §1
# CaMyo5 = molecular target: CaMyo5
# Method: as §1
binder,measurement,setting,value
QRKSLRRPTLSKPAV,SPOT peptide array binding signal intensity,CaNbp2,319
same,SPOT peptide array binding signal intensity,CaRvs167,17.5
same,SPOT peptide array binding signal intensity,CaRvs167-3,5.5
same,SPOT peptide array binding signal intensity,CaSho1,76
same,SPOT peptide array binding signal intensity,CaSla1-D1-D2,118
same,SPOT peptide array binding signal intensity,CaSla1-D3,≤ 0
same,SPOT peptide array binding signal intensity,ScAbp1,52.5
same,SPOT peptide array binding signal intensity,ScBbc1,45.8
same,SPOT peptide array binding signal intensity,ScBem1-D1,53
same,SPOT peptide array binding signal intensity,ScBzz1-D1,32
same,SPOT peptide array binding signal intensity,ScBzz1-D2,43
same,SPOT peptide array binding signal intensity,ScCyk3,17
same,SPOT peptide array binding signal intensity,ScFus1,151
same,SPOT peptide array binding signal intensity,ScHof1,0.5
same,SPOT peptide array binding signal intensity,ScHse1,1190
same,SPOT peptide array binding signal intensity,ScLsb1,4
same,SPOT peptide array binding signal intensity,ScLsb2,6
same,SPOT peptide array binding signal intensity,ScLsb3,356
same,SPOT peptide array binding signal intensity,ScLsb4,10.5
same,SPOT peptide array binding signal intensity,ScMyo3,0.5
same,SPOT peptide array binding signal intensity,ScMyo5,1
same,SPOT peptide array binding signal intensity,ScNbp2,183
same,SPOT peptide array binding signal intensity,ScPex13,≤ 0
same,SPOT peptide array binding signal intensity,ScRvs167,25
same,SPOT peptide array binding signal intensity,ScSho1,250
same,SPOT peptide array binding signal intensity,ScSla1-D1-D2,370
same,SPOT peptide array binding signal intensity,ScSla1-D3,38.8
same,SPOT peptide array binding signal intensity,SpAbp1-D1,101
same,SPOT peptide array binding signal intensity,SpBbc1,3.5
same,SPOT peptide array binding signal intensity,SpBzz1-D1,202
same,SPOT peptide array binding signal intensity,SpBzz1-D2,≤ 0
same,SPOT peptide array binding signal intensity,SpCyk3,≤ 0
same,SPOT peptide array binding signal intensity,SpHof1,38.8
same,SPOT peptide array binding signal intensity,SpHof1-2,6.5
same,SPOT peptide array binding signal intensity,SpHof1-3,375
same,SPOT peptide array binding signal intensity,SpHse1,140
same,SPOT peptide array binding signal intensity,SpLsb1,8.75
same,SPOT peptide array binding signal intensity,SpLsb4,99
same,SPOT peptide array binding signal intensity,SpMyo1,7.75
same,SPOT peptide array binding signal intensity,SpNbp2,63.5
same,SPOT peptide array binding signal intensity,SpPex13,10
same,SPOT peptide array binding signal intensity,SpRvs167,14.5
same,SPOT peptide array binding signal intensity,SpSla1-D1-D2,≤ 0
same,SPOT peptide array binding signal intensity,SpSla1-D3,1
ISNFVPPNLPMRRFK,SPOT peptide array binding signal intensity,AgAbp1,31.5
same,SPOT peptide array binding signal intensity,AgBbc1,182
same,SPOT peptide array binding signal intensity,AgBem1-D1,124
same,SPOT peptide array binding signal intensity,AgBzz1-D1,90
same,SPOT peptide array binding signal intensity,AgBzz1-D2,70.5
same,SPOT peptide array binding signal intensity,AgCyk3,1
same,SPOT peptide array binding signal intensity,AgFus1,23
same,SPOT peptide array binding signal intensity,AgHof1,186
same,SPOT peptide array binding signal intensity,AgHse1,49
same,SPOT peptide array binding signal intensity,AgLsb1,136
same,SPOT peptide array binding signal intensity,AgLsb4,3890
same,SPOT peptide array binding signal intensity,AgMyo5,≤ 0
same,SPOT peptide array binding signal intensity,AgNbp2,64
same,SPOT peptide array binding signal intensity,AgRvs167,256
same,SPOT peptide array binding signal intensity,AgSho1,20.5
same,SPOT peptide array binding signal intensity,AgSla1-D1-D2,2.5
same,SPOT peptide array binding signal intensity,AgSla1-D3,3
same,SPOT peptide array binding signal intensity,CaAbp1-D1,40
same,SPOT peptide array binding signal intensity,CaAbp1-D2,9
same,SPOT peptide array binding signal intensity,CaBbc1,902
same,SPOT peptide array binding signal intensity,CaBem1-D1,21
same,SPOT peptide array binding signal intensity,CaBzz1-D1,370
same,SPOT peptide array binding signal intensity,CaBzz1-D2,297
same,SPOT peptide array binding signal intensity,CaCyk3,47
same,SPOT peptide array binding signal intensity,CaFus1,152
same,SPOT peptide array binding signal intensity,CaHof1,5
same,SPOT peptide array binding signal intensity,CaHse1,72
same,SPOT peptide array binding signal intensity,CaLsb1,10.2
same,SPOT peptide array binding signal intensity,CaLsb4,5880
same,SPOT peptide array binding signal intensity,CaMyo5,28.5
same,SPOT peptide array binding signal intensity,CaNbp2,103
same,SPOT peptide array binding signal intensity,CaRvs167,571
same,SPOT peptide array binding signal intensity,CaRvs167-3,6.25
same,SPOT peptide array binding signal intensity,CaSho1,49.5
same,SPOT peptide array binding signal intensity,CaSla1-D1-D2,1000
same,SPOT peptide array binding signal intensity,CaSla1-D3,250
same,SPOT peptide array binding signal intensity,ScAbp1,44
same,SPOT peptide array binding signal intensity,ScBbc1,130
same,SPOT peptide array binding signal intensity,ScBem1-D1,13
same,SPOT peptide array binding signal intensity,ScBzz1-D1,29.5
same,SPOT peptide array binding signal intensity,ScBzz1-D2,63
same,SPOT peptide array binding signal intensity,ScCyk3,5.5
same,SPOT peptide array binding signal intensity,ScFus1,17
same,SPOT peptide array binding signal intensity,ScHof1,8.75
same,SPOT peptide array binding signal intensity,ScHse1,122
same,SPOT peptide array binding signal intensity,ScLsb1,393
same,SPOT peptide array binding signal intensity,ScLsb2,372
same,SPOT peptide array binding signal intensity,ScLsb3,7910
same,SPOT peptide array binding signal intensity,ScLsb4,2470
same,SPOT peptide array binding signal intensity,ScMyo3,17.2
same,SPOT peptide array binding signal intensity,ScMyo5,1.5
same,SPOT peptide array binding signal intensity,ScNbp2,198
same,SPOT peptide array binding signal intensity,ScPex13,1760
same,SPOT peptide array binding signal intensity,ScRvs167,1610
same,SPOT peptide array binding signal intensity,ScSho1,85.5
same,SPOT peptide array binding signal intensity,ScSla1-D1-D2,367
same,SPOT peptide array binding signal intensity,ScSla1-D3,184
same,SPOT peptide array binding signal intensity,SpAbp1-D1,26
same,SPOT peptide array binding signal intensity,SpBbc1,36.5
same,SPOT peptide array binding signal intensity,SpBzz1-D1,748
same,SPOT peptide array binding signal intensity,SpBzz1-D2,3
same,SPOT peptide array binding signal intensity,SpCyk3,8
same,SPOT peptide array binding signal intensity,SpHof1,51.8
same,SPOT peptide array binding signal intensity,SpHof1-2,41
same,SPOT peptide array binding signal intensity,SpHof1-3,22
same,SPOT peptide array binding signal intensity,SpHse1,86
same,SPOT peptide array binding signal intensity,SpLsb1,236
same,SPOT peptide array binding signal intensity,SpLsb4,6240
same,SPOT peptide array binding signal intensity,SpMyo1,31.2
same,SPOT peptide array binding signal intensity,SpNbp2,13
same,SPOT peptide array binding signal intensity,SpPex13,57.5
same,SPOT peptide array binding signal intensity,SpRvs167,1440
same,SPOT peptide array binding signal intensity,SpSla1-D1-D2,69
same,SPOT peptide array binding signal intensity,SpSla1-D3,32
